Assay outcomes: PubChem, National Center for Advancing Translational Sciences (NCATS)
IL1B secr inh = inflammasome signaling inhibition, IL-1 beta readout; THP-1 LPS/ATP IL-1B secretion, AlphaLISA, 16 h; hits give low values; activity change, % at 57.5 µM; actives 4.7% (n = 360,000); AID 743279; in the data active = activity change below about -50%; inconclusive = mostly about -30% to -49%; note: % is set by controls: 0 for no effect and ±100 for the full control effect
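Secreted IL-1B measured by AlphaLISA bead assay after 16 h compound exposure of THP-1 cells; compounds (final up to 57.5 uM) added 1 h before LPS (250 ng/mL) and ATP (1.25 mM) stimulation; lower signal means less secretion.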
ATXN2 expr inh = inhibitors of ATXN2 expression | Potency, µM (doses to about 57 µM), without a hit: top-dose activity change, negative = inhibition, usual class: inhibitors | actives 0.72% (n = 360,000) | AID 1745845 | HEK-293 ATXN2-luciferase reporter, luminescence, 24 h; note: potency is the fitted concentration of half-maximal effect; % is set by controls: 0 for no effect and ±100 for the full control effect; nearly all actives have a fitted effect of over 55% in size
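qHTS (up to 57 uM final) was run with 24 h compound exposure of reporter cells at 37 °C. Each well was multiplexed: SteadyGlo luminescence measured ATXN2-luciferase expression after a fluorogenic Gly-Phe-AFC viability readout (25 uM final).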
TGFb SMAD3 inh = inhibitors of TGF-b signaling; HepG2 CAGA-GFP TGF-b/SMAD3 reporter, GFP fluorescence, 18 h; TGF-beta stimulated, 500 pg/mL final; Potency, µM (series often up to 46.1 µM), for the others: top-dose activity, negative = inhibition, actives largely listed as inhibitors; actives 1.2% (n = 410,000); note: potency is the fitted concentration of half-maximal effect; % is set by controls: 0 for no effect and ±100 for the full control effect; nearly all actives have a fitted effect of over 65% in size
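First, reporter cells (HEPG2 CAGA-GFP) rested 2 h at 37 degrees C. Next, compounds were pinned in and TGF-beta added to 500 pg/mL final. After 18 h, GFP was imaged per cell and summed per well.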
HepG2 tox = kills HepG2 cells in TGF-b inhibitor counter-screen; HepG2 CAGA-GFP viability, ATP luminescence, 18 h; Potency, µM (top dose mostly 46.1 µM), without a hit: at the highest dose activity change, negative = cytotoxicity, usual class: cytotoxic; actives 0.76% (n = 410,000); AID 588856; note: potency is the fitted concentration of half-maximal effect
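CellTiter-Glo luminescence gave cytotoxicity after 18 hours at 37 degrees C. The cells were HepG2 CAGA-GFP in 1% FBS DMEM, stimulated with 500 pg/mL TGF-beta after compound addition. %Activity was normalised to no-cell wells (complete cell-killing) and DMSO (no toxicity), and curves were fitted and classified.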
S2 tox = reduces viability in counter-screen for ATXN expression inhibitors; Potency, µM (top dose mostly 56.7 µM), most hits filed as cytotoxic; actives 0.49% (n = 400,000); AID 651635; S2 cells (HEK-293 line with an ATXN2-luciferase reporter) viability, CellTiter-Fluor protease fluorescence, 24 h; note: potency is the fitted concentration of half-maximal effect; nearly all actives have a fitted effect of over 40% in size
An asterisk follows results filed as active; i = inactive; u = inconclusive; x = no result given; [ ] = another dose, or the depositor's remark. Shown are actives, neighbours in structure and some others; about 5.7% of the full set was active somewhere. Unless noted, calls come from the whole dose curve; as a rule, active = well fitted curve in the direction sought with a large enough effect; inconclusive = small, poorly fitted or top-dose-only effect, or another doubt; inactive = no such curve, though single readings can be large; an effect the other way counts as inactive or inconclusive.

SMILES	IL1B secr inh	ATXN2 expr inh	TGFb SMAD3 inh	HepG2 tox	S2 tox
COc1cc(C(CCN2CCCC(C)C2)c2c(OC)cc(OC)c3c(-c4ccccc4)cc(=O)oc23)cc(OC)c1OC (stereo unspecified)	-10	u	-6%	-5%	x
COc1ccc(CN(Cc2ccco2)c2cnc(S(C)(=O)=O)nc2C(=O)Nc2ccc(F)cc2)cc1	x	1%	8%	4%	i
CCOC(=O)/C(=N\Nc1ccccc1Cl)N1CCN(C)CC1	-58*	-10%	7%	-2%	i
COc1cc(/C=C2\NC(=S)N(C)C2=O)ccc1O	-1	0%	25%	-1%	u
CC(C)C(=O)Nc1cccc(S(=O)(=O)NC2=NCCC2)c1	0	x	12%	-6%	i
CC1(C)C(C=C(Cl)Cl)C1C(=O)N1CCN(Cc2ccccc2)CC1 (stereo unspecified)	-51*	-16%	7%	6%	i
O=C(/C=C/c1ccccc1)/C=C/c1ccccc1	-98*	u	u	-17%	40µM*
COc1ccc(-c2nnc(N3CCCCC3)c3ccccc23)cc1	-66*	u	-41%	-8%	i
C=C(Br)COC(c1ccco1)[C@H](Cc1ccccc1)NC(=O)OC(C)(C)C (stereo partly specified)	x	x	u	-28%	x
COc1ccc(OCCn2cc(C=O)c3ccccc32)cc1	-10	-25%	7.9µM*	-50%	i
CCc1ccccc1NC(=O)CN(c1ccccc1OC)S(=O)(=O)c1ccc(C)cc1	x	-17%	0%	-15%	i
O=C(NCCNc1ccnc2cc(Cl)ccc12)c1ccccc1F	-14	x	-12%	-23%	u
CN1CCc2c(c3cnc4cc(Cl)ccc4c3n2C)C1	x	x	-15%	5%	x
COc1ccc(-n2ncc(Cl)c(Cl)c2=O)cc1	-107*	u	u	-30%	3.8µM*
O=C(/C=C/c1ccccc1)NC(NC(=S)Nc1cccc(O)c1)C(Cl)(Cl)Cl (stereo unspecified)	-117*	-18%	u	-46%	i
CCn1c2ccccc2c2nnc(N3CCN(c4ccc(OC)cc4)CC3)nc21	x	x	-13%	-10%	x
COC(=O)c1c(NC(=O)CC2SC(N)=NC2=O)sc2c1CCC(C)C2 (stereo unspecified)	u	-21%	35%	14%	i
N#C/C(=C\c1c[nH]c2ccc(Br)cc12)c1ccccn1	-84*	12%	u	-91%	i
Cc1ccc(CNC(=O)CCc2nnc3n(C)c(=O)c4sccc4n23)cc1	x	13%	10%	6%	i
CC(C)N=C(NC#N)SCc1ccccc1F	2	10%	-5%	-3%	i
CN(C)CCOc1cc(-c2cn[nH]c2)ccc1NC(=O)C1COc2ccccc2O1 (stereo unspecified)	x	-16%	x	x	x
COc1ccc(NS(=O)(=O)c2cccc(C(=O)NCC(c3ccco3)N3CCCCC3)c2)cc1 (stereo unspecified)	-11	-17%	2%	-18%	i
COCCN(C(=O)Cn1nnc2ccccc21)C(C(=O)NC1CCCCC1)c1ccc(OC)cc1OC (stereo unspecified)	-11	2%	8%	-11%	i
CC(C)=CCC/C(C)=C/CNC(=O)C[C@H]1C[C@H](C(=O)N(C(C)C)C(C)C)[C@@]2(C)c3[nH]c4cc(CCC(=O)N(C)C)ccc4c3CCN2C1=O	-67*	u	u	-98%	x
Cc1nnsc1-c1onc(C)c1C(=O)Nc1cc(Cl)cc(Cl)c1	u	x	16µM*	-60%	u
SMILES	IL1B secr inh	ATXN2 expr inh	TGFb SMAD3 inh	HepG2 tox	S2 tox
COc1cc(CN2CCCC(C(=O)c3ccc(C(C)(C)C)cc3)C2)cc(OC)c1O (stereo unspecified)	-79*	4%	0%	-29%	i
COC1=CC(=O)C=C(OC)C1=O	-107*	5.6µM*	u	-118%	u
Cc1ccc(C(=O)NCC(c2ccco2)N2CCc3ccccc32)cc1 (stereo unspecified)	u	-13%	-7%	-25%	i
COc1ccc(Nc2cnn(-c3nc4ccccc4s3)c(=O)c2Cl)cc1	-81*	-17%	u	-8%	x
OCCC1CN(Cc2cnc(-c3ccccc3)s2)CCN1C1CCCC1 (stereo unspecified)	-81*	-19%[11.3 µM]	-16%	-4%	i
CC1=C(c2ccc(C(C)C)cc2)S(=O)(=O)N=C1N1CCN(c2ccccc2F)CC1	x	x	-3%	-8%	x
CN(C)c1ccc(C=O)c(O)c1	x	x	12%	23%	x
N#C/C(=C\c1c[nH]c2ccccc12)C(=O)Nc1ncc(Cc2ccc(Cl)cc2Cl)s1	-61*	-23%	-8%	3%	u
COc1ccc(SCCN2CCN(CCc3ccccc3)CCC2=O)cc1	x	x	u	-2%	x
CN(C)c1ccc(/C=C/c2ccnc3ccc(N)cc23)cc1	x	x	7%	-34%	x
COC(=O)[C@H](Cc1ccccc1)NC(=O)N(C)Cc1ccccc1	3	14%	4%	8%	i
COc1nc(Nc2ccc([N+](=O)[O-])cc2)nc(NC2CCCCC2)n1	-78*	-2%	1%	-8%	i
CN1CCCc2ccccc21	x	x	2%	2%	x
CCOc1ccc(Nc2c3ccccc3nc3ccccc23)cc1	-93*	11µM*	u	-53%	u
COC(=O)[C@]12CCC(C)(C)C[C@@H]1[C@@H]1C(=O)C=C3[C@@]4(C)C=C(C#N)C(=O)C(C)(C)[C@@H]4CC[C@@]3(C)[C@]1(C)CC2	x	1.7µM*	x	x	2.5µM*
CN(C)c1ccnc2sc(C(N)=O)c(N)c12	-66*	28%	-7%	-1%	i
CCOc1ccc(CCNS(=O)(=O)c2cc(Br)cc3c2N(C(C)=O)CC3)cc1OCC	x	x	-9%	-7%	x
Cc1nc(NC(=O)c2ccc(Br)s2)sc1C(=O)N(C)C	u	19%	0%	-11%	i
Nc1ccc(C(=O)c2cccs2)cn1	-5	x	-5%	8%	i
COc1cc(OC)c2ccc(=O)oc2c1C(CCN1CCCC(C)C1)c1ccc2c(c1)OCO2 (stereo unspecified)	0	-21%	u	-46%	28µM*
O=C(/C=C/c1c(F)cccc1Cl)c1ccc(F)cc1	-2	-13%	u	16µM*	i
C=C(C)COc1ccc(-c2nc(N)nc(C(F)(F)F)c2-c2ccc(OC)cc2)c(O)c1	-4	x	u	-79%	i
CCOC(=O)NC(C(Cl)(Cl)Cl)S(=O)(=O)c1ccccc1 (stereo unspecified)	-87*	-8%	-6%	20%	i
CCOC(=O)c1ccc(NC(=O)COc2ccccc2CNC2CCCC2)cc1	-86*	u	-4%	-46%	u
Cc1c(Cl)cccc1NC(=S)/C(=C(\[O-])c1ccc(Cl)s1)[n+]1ccccc1	-70*	-16%	1%	-13%	i
